57 compounds from PMC4336329 (PLoS ONE, 2015) can be followed below.

Screen size: about 310,000 compounds; about 14,000 (4.5%) showed an effect of 50% or more. Effects have a minus sign here. Only a selection was taken, and strong results are over-represented in it overall.
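Note: peak tail current of the secondary pulse compared with the same well before compound.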

The target of the test is human ether-à-go-go-related gene (hERG) potassium channel (human, UniProt Q12809). As to the kind of experiment: primary screen, population patch clamp on CHO cells stably expressing hERG; higher = less effect of the substance.
human ether-à-go-go-related gene (hERG) potassium channel, sequence (Q12809 whole entry, looked up): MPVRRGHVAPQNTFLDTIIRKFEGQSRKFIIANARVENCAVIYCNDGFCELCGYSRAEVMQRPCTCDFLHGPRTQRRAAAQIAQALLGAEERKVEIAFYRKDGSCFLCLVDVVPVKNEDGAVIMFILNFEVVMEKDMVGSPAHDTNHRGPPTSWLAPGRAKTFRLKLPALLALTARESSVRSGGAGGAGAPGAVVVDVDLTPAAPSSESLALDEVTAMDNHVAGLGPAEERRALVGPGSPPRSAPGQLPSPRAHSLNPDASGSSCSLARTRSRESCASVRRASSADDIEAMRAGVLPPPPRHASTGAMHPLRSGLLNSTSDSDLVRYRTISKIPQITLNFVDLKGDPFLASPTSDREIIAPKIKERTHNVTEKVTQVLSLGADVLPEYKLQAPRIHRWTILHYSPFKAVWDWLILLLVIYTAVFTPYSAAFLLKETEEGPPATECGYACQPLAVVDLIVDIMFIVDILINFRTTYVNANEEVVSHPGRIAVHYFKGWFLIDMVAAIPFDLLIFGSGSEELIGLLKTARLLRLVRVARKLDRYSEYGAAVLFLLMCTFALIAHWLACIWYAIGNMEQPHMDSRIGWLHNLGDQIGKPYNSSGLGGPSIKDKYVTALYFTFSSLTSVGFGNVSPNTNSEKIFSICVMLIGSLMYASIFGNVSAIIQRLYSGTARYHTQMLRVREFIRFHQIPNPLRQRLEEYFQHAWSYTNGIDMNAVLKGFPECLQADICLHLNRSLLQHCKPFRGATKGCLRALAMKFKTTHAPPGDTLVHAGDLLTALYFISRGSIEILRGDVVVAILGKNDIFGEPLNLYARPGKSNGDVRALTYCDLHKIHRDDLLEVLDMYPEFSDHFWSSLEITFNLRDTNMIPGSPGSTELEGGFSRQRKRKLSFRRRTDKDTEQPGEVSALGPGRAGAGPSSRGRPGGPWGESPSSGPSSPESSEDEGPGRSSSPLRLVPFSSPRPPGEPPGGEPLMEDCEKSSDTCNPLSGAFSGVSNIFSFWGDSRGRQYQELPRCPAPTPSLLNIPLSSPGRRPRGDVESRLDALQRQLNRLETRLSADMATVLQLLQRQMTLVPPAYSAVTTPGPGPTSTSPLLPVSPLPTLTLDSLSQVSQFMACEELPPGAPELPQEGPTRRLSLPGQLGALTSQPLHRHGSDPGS
With `CCc1nc(OCCN(CC)CC)c2oc3ccccc3c2n1.Cl`, the “hERG current change (%, negative = inhibition) at 10uM” value is -58.9%. With `O=C(Nc1ccccc1N1CCOCC1)c1cccnc1`, the “hERG current change (%, negative = inhibition) at 10uM” value amounted to 15%.

Regarding `Cc1c(S(=O)(=O)NCCc2ccccc2)c(=O)n(C)c(=O)n1C`, the “hERG current change (%, negative = inhibition) at 10uM” value was -1.25%. As for `Cc1sc2c(c1C)C(O)=C(C(=O)Nc1ccccc1)S(=O)(=O)N2C`, the “hERG current change (%, negative = inhibition) at 10uM” value came to 4.91%.

As for `CCCCN(C(=O)c1ccc(-c2ccc(Cl)cc2)o1)c1c(N)n(CCC)c(=O)[nH]c1=O`, the “hERG current change (%, negative = inhibition) at 10uM” value was 0.856%. As for `CCCNc1c(NS(=O)(=O)c2ccc(C)c(C)c2)c(=O)oc2ccccc12`, the “hERG current change (%, negative = inhibition) at 10uM” value is recorded as -30.6%. Next, `CC1(c2ccc(OC(F)F)cc2)NC(=O)N(CC(=O)N2c3ccccc3NC(=O)C2(C)C)C1=O` (stereo not drawn): -6.78%; `COc1cc(C(=O)NCC(=O)OCCN2C(=O)c3ccccc3C2=O)cc(OC)c1OC`: 4.2%. `Cc1ccnc(NC(=O)C2CCN(S(=O)(=O)c3ccc(Cl)c(C(F)(F)F)c3)CC2)c1`: the “hERG current change (%, negative = inhibition) at 10uM” value came out at -14.2%.

With `Cc1ccc(NC(=O)CN(C)C(=O)CSc2nc3ccccc3o2)cc1`, the “hERG current change (%, negative = inhibition) at 10uM” value was -20.5%.

`Cc1cc(C(=O)OCC(=O)NCc2ccc3c(c2)OCO3)c2ccccc2n1`: the “hERG current change (%, negative = inhibition) at 10uM” value is on record as -27.5%. Turning to `COc1cc(NC(=O)Cc2c(C(=O)O)n(C)c3ccccc23)cc(OC)c1OC`, the “hERG current change (%, negative = inhibition) at 10uM” value was determined as 35%. In the case of `Cc1ccccc1NC(=O)CSc1nnc(-c2ccoc2C)n1CCc1ccccc1`, the “hERG current change (%, negative = inhibition) at 10uM” value is reported as -59.6%. Take `O=C(OCC(=O)N1CCN(C(=O)c2ccco2)CC1)c1ccccc1Cc1ccccc1`: the “hERG current change (%, negative = inhibition) at 10uM” value is recorded as -56.3%. The value for `COc1cccc(CN2CCCC(C(=O)N3CCCCC3)C2)c1OC.O=C(O)C(=O)O` (stereo not drawn) was -26.3%; that for `CN(C)c1ccc2c3c(ccc(N(C)C)c13)C(=O)OC2` was -59.1%; that for `C#CCNC(=O)C1=C[C@@H](c2ccccc2)C[C@@H](OCCCCO)O1` was -13.4%. Next, `CCS(=O)(=O)N1CCCC(C(=O)NC2CCC(C)CC2)C1` (stereo not drawn): 6.05%; `O=C(NCCc1c[nH]c2ccccc12)C1CCN(S(=O)(=O)c2ccc(F)cc2)CC1`: -28.3%. `CCc1ccc(Nc2n[n+](-c3ccccc3)c(-c3ccc(N(CC)CC)cc3)s2)cc1.[Cl-]`: the “hERG current change (%, negative = inhibition) at 10uM” value is on record as -36%. On to `CN(C)S(=O)(=O)N1CCN(C(=O)c2ccc3c(c2)OCO3)CC1`, for which the “hERG current change (%, negative = inhibition) at 10uM” value was 10%. In the case of `Cc1cccc(OCC(=O)Nc2ccc3c(c2)nc(CCN2CCCCC2)n3C)c1`, the “hERG current change (%, negative = inhibition) at 10uM” value was -77.2%. `O=S(=O)(c1ccc(N2CCOCC2)c(Cl)c1)N1CCOCC1`: the “hERG current change (%, negative = inhibition) at 10uM” value is reported as 15.5%. Next, `CCN(c1ccccc1)S(=O)(=O)c1ccc(C(=O)N(CCCN(C)C)c2nc3cc4c(cc3s2)OCO4)cc1.Cl`: -57.4%; `O=C(c1cccnc1)N1CCN(c2ccccc2Cl)CC1`: -18.5%. With `CCCOc1ccccc1-c1nc2c([nH]1)c(=O)[nH]c(=O)n2C`, the “hERG current change (%, negative = inhibition) at 10uM” value is reported as 8.5%. For the compound `Cc1nc2ccccc2n1CCOc1ccccc1`, the “hERG current change (%, negative = inhibition) at 10uM” value is 6.17%.

For `COc1cccc(-n2c(SCC(=O)NCc3cccs3)nc3ccccc3c2=O)c1`, the “hERG current change (%, negative = inhibition) at 10uM” value worked out at -2.74%. Consider `CCOC(=O)c1cnc2ccccc2c1Nc1ccc2c(c1)OCCO2`, for which the “hERG current change (%, negative = inhibition) at 10uM” value is on record as -12.3%. Take `Cc1cnc(C(=O)OCC(=O)N2CCN(C(=O)c3ccco3)CC2)cn1`: the “hERG current change (%, negative = inhibition) at 10uM” value is reported as -8.85%. Next, `CC(=O)c1cccc(CN2CCN(CCc3ccccc3)C(CCO)C2)c1` (stereo not drawn): -53.3%; `COc1ccc(OC)c(CN2CCN(CCc3ccccc3)C(CCO)C2)c1` (stereo not drawn): -60.6%; `CCCN1CCC(NC(=O)C2CCCCC2C(=O)O)CC1` (stereo not drawn): -1.65%. Regarding `COC(=O)CSc1[nH]c(=O)cc(C)c1C#N`, the “hERG current change (%, negative = inhibition) at 10uM” value was determined as 19.9%. Turning to `Cc1ccc(N(CC(=O)Nc2ccc(F)cc2)S(=O)(=O)N2CCCC2)cc1`, the “hERG current change (%, negative = inhibition) at 10uM” value is listed as -27.1%. For the compound `Cl.OCCN1CCN(CC(O)COc2ccc3c(c2)OCO3)CC1` (stereo not drawn), the “hERG current change (%, negative = inhibition) at 10uM” value is on record as 12.7%. Take `COc1ccc(CN(CCC(c2ccco2)C(C)C)C(C)=O)cc1OC` (stereo not drawn): the “hERG current change (%, negative = inhibition) at 10uM” value is given as 0.825%. On to `O=C(CSc1nnc(-c2ccco2)n1Cc1ccco1)Nc1ccccc1`, for which the “hERG current change (%, negative = inhibition) at 10uM” value is reported as -70.7%. As to `CCOC(=O)C1CCCN(CCC(=O)Nc2ccc(C)c(C)c2)C1.Cl` (stereo not drawn), the “hERG current change (%, negative = inhibition) at 10uM” value came out at -44.8%.

Turning to `CNC(=O)OCCc1n(C)cc[n+]1C.[I-]`, the “hERG current change (%, negative = inhibition) at 10uM” value was 13.9%. Turning to `O=C(CCc1ccccc1O)N/N=C/c1ccc(Sc2cccc3cccnc23)o1`, the “hERG current change (%, negative = inhibition) at 10uM” value was 21.8%. `Cc1c(NC(=O)C(C)OC(=O)c2cc3c4ccccc4n(C)c3s2)c(=O)n(-c2ccccc2)n1C` (stereo not drawn): the “hERG current change (%, negative = inhibition) at 10uM” value is reported as -68.5%. As to `CC(C)Cn1c(N)c(C(=O)COC(=O)c2cc(-c3ccccc3)nc3ccccc23)c(=O)n(C)c1=O`, the “hERG current change (%, negative = inhibition) at 10uM” value was -8.18%. On to `COc1cccc(C(=O)CSc2nnnn2C)c1`, for which the “hERG current change (%, negative = inhibition) at 10uM” value is 4.88%.

Take `CC(=NCCCn1ccnc1)c1c(C)[nH]n(-c2ccc([N+](=O)[O-])cc2)c1=O`: the “hERG current change (%, negative = inhibition) at 10uM” value is reported as -69.3%. For the compound `CC(=O)c1ccc(S(=O)c2ccccc2)cc1` (stereo not drawn), the “hERG current change (%, negative = inhibition) at 10uM” value worked out at -3.38%. Consider `CC(C)Oc1ccc(CNC(=O)CC(c2ccccc2)c2cc(Cl)ccc2O)cc1` (stereo not drawn), for which the “hERG current change (%, negative = inhibition) at 10uM” value is listed as 11.8%. Regarding `CS(=O)(=O)O.CSc1ccc2c(c1)C(N1CCN(C)CC1)Cc1ccccc1S2` (stereo not drawn), the “hERG current change (%, negative = inhibition) at 10uM” value is given as -65.9%. Next, `COCCNC(=O)c1ccc(-n2c(SCc3cccnc3)nc3ccccc3c2=O)cc1`: -8.88%.

Take `CC(C)(Oc1ccc(Cl)cc1)C(=O)NCCCn1ccnc1`: the “hERG current change (%, negative = inhibition) at 10uM” value is -21.2%. With `O=C(NCCOc1ccccc1)c1cncc(Br)c1`, the “hERG current change (%, negative = inhibition) at 10uM” value is on record as -26.8%. As to `O=C(CCCN1C(=O)/C(=C/c2cccc(Br)c2)SC1=S)NCCCN1CCOCC1`, the “hERG current change (%, negative = inhibition) at 10uM” value is -18.1%.

Regarding `COc1c2c(nc3occc13)C(CC=C(C)C)(OC)C(O)CC2` (stereo not drawn), the “hERG current change (%, negative = inhibition) at 10uM” value is 5.5%.

`COc1cccc2sc(N(CCCN(C)C)C(=O)c3sc4ccccc4c3Cl)nc12.Cl`: the “hERG current change (%, negative = inhibition) at 10uM” value is recorded as -24.6%. On to `Cl.c1ccc2c(CN3CCCCCC3)c[nH]c2c1`, for which the “hERG current change (%, negative = inhibition) at 10uM” value is -18.1%. For `O=C(O)C#Cc1cccc2ccccc12`, the “hERG current change (%, negative = inhibition) at 10uM” value stood at 29.8%. The value for `CN(Cc1nc2ccccc2n1C)S(C)(=O)=O` was -5.28%.
